# The whole screen tested about 410,000 compounds, of which about 18,000 (4.4%) were called active. Another 7% or so got no clear call; they are omitted. The sample holds actives, similar compounds and a random draw of the others, so the mix is not that of the screen. Values without a mark were called inactive. Cut-off read from the data, not from the text of the source: active = activity change below about -60%; inconclusive = no clear call, values can overlap the other calls; inactive = above about -39%.
# Assay: qHTS Assay for inhibitors of the human cytomegalovirus (HCMV)
# Conditions: HFF cells, HCMV-luciferase reporter, 72 h; at 57.5 µM; stronger effect = lower value
# In short: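 Human foreskin fibroblasts infected with luciferase-reporter HCMV at MOI 1 PFU/cell, compounds at two doses. Luciferase measured 72 h post infection; normalized to buffer-only basal and Salinomycin (10uM) controls.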
# % is set by controls: 0 for no effect and ±100 for the full control effect.
row,SMILES,"activity change, negative = inhibition"
1,CC(=O)Nc1ccc(Nc2c3ccccc3nc3ccccc23)cc1,-99.6% (active)
2,O=C(NC(=S)NC1CCSC1=O)c1ccccc1F (stereo not drawn),-2.85%
3,CC(C)(C)c1ccc(CN2C(=O)CN=C(c3ccccc3)c3ccccc32)cc1,-79.6% (active)
4,Cc1cc(C)c(C)c(S(=O)(=O)Nc2cccnc2)c1C,-18.7%
5,CC1CN(C(=O)N2CCC(C(=O)NCc3cccs3)CC2)c2ccccc2O1 (stereo not drawn),8.43%
6,Cc1ccc(-c2cn3cc(C)ccc3n2)cc1,-91.4% (active)
7,CSc1ccc(C2c3c(oc4ccccc4c3=O)C(=O)N2CCCN2CCOCC2)cc1 (stereo not drawn),7.95%
8,CCc1nc2ccc(C(=O)N3CCN(c4cc(Cl)ccc4C)CC3)cc2nc1CC,33.5%
9,COc1ccc(Cl)cc1NC(=O)Cn1c(=O)c2ccccc2n2nncc12,11.9%
10,CCOC(=O)Cn1c(CN(Cc2ccccc2)Cc2ccccc2)nc2c1c(=O)[nH]c(=O)n2C,31.2%
11,Cc1ccc(Nc2c(-c3ccc(C)cc3)nc3cnccn23)cc1,31.2%
12,NC(=O)c1ccc(N2CCCC2)nc1,9.29%
13,COc1ccc(-c2c3c(=O)n(C)c(=O)n(C)c3c3c(C)nc4ccccc4n23)cc1,6.41%
14,C/C(Cc1ccccc1)=N\NC(=O)CNC(=O)c1ccccc1Cl,22.5%
15,Cc1c(C(=O)OC(C)C)sc(NC(=O)c2cccnc2)c1C#N,4.66%
16,CC(=O)Nc1ccc(-c2ccnc3c2CC(C(=O)NC(C)C)O3)cc1 (stereo not drawn),-16.6%
17,COc1cc(/C=N/O)cc(Br)c1OS(=O)(=O)c1ccc(C)cc1,-76.2% (active)
18,Cc1ccc(-n2nc3c(=O)n(C(C)C(=O)NCc4ccc5c(c4)OCO5)nc(C)c3c2C)cc1 (stereo not drawn),-83.4% (active)
19,COc1ccc(NC(=O)c2sc(=O)n(Cc3ccc(S(=O)(=O)N(C)C)cc3)c2C)cc1,-0.573%
20,CCc1ccc(-n2nc(C)c3c(C)cc(=O)n(CC(=O)Nc4ccc(F)cc4C)c32)cc1,5.24%
21,O=C(CSc1ncc(CO)n1Cc1ccc(Cl)cc1)NCc1ccc(F)cc1,0.963%
22,Nc1ncc(S(=O)(=O)Nc2ccc(OC(F)(F)F)cc2)cn1,4.7%

row,SMILES,"activity change, negative = inhibition"
1,NNc1cccc(C=Cc2ccccc2)cc1=O,34%
2,O=C(Nc1ccc(OC(F)(F)F)cc1)c1ccc2c(c1)no[n+]2[O-],-88.8% (active)
3,CCOC(=O)[C@]12Cc3ccccc3[C@H]1N(C1CCCCC1)C(=O)c1cc(OC)ccc12,-101% (active)
4,CN(C(=O)c1c(Cl)cnn1C)C12CC3CC(CC(C3)C1)C2,-18.8%
5,CC(=O)c1cccc(OCC(=O)OCC(=O)Nc2cc(S(=O)(=O)N3CCCCC3)ccc2C)c1,9.96%
6,Cc1ccc2nsnc2c1S(=O)(=O)N1CCCC1C(=O)O (stereo not drawn),-8.96%
7,Cc1cc(C)cc(NC(=O)Cc2csc(C)n2)c1,53.8%
8,COc1ccc(C(C#N)=C2C=CC(=NO)c3ccccc32)cc1,-90.8% (active)
9,CC12CCC(C(=O)N(NC(=O)c3ccccc3O)C1=O)C2(C)C (stereo not drawn),-81.2% (active)
10,Cc1cc(OCC(=O)Nc2ncn[nH]2)c(C)c(C)c1Br,1.07%
11,CCOC(=O)C1CCCN(C(=O)c2ccc(C)c(F)c2)CC1 (stereo not drawn),-2.4%
12,Nc1nc(SCC(=O)NCCN2CCOCC2)nc2sc3c(c12)CCC3,5.31%
13,COc1ccc(CCNc2ncnc3c2cnn3-c2ccc(C)cc2)cc1,-8.18%
14,Cc1ccn(CC(=O)NC2CCCN(Cc3ccccc3F)C2)n1 (stereo not drawn),-8.34%
15,COc1ccc(CC(=O)Nc2ccc3c(c2)CCC3)cc1S(=O)(=O)N1CCOCC1,-10.6%
16,COC(=O)c1ccc(Nc2ncnc3sccc23)cc1,-62.4% (active)
17,CCOc1cc(C2C(C(=O)OC)=C(C)NC3=C2C(=O)c2ccccc23)ccc1O (stereo not drawn),-8.78%
18,CSc1ccc(Cl)c(C(=O)OCC(=O)N2CCNC2=O)c1,-17%
19,COc1ccc(NC(=O)c2ccco2)cc1NC(=O)COc1ccc(C)c(C)c1,23.1%
20,COc1ccccc1NC(=O)CN1C(=O)c2ccccc2Sc2ccc(C(=O)N3CCCC3)cc21,14.4%
21,CSc1nc(-c2ccccc2Cl)nc2c1Cc1c(CO)cnc(C)c1O2,9.54%
22,CN1CCC2(CC1)NC(=O)NC2=O,7.02%

row,SMILES,"activity change, negative = inhibition"
1,COc1cccc(NC(=O)CN2C(=O)c3ccccc3Sc3ncccc32)c1,35.8%
2,CC(C)c1ccc(-c2noc(C3CCCN(S(C)(=O)=O)C3)n2)cc1 (stereo not drawn),-15.2%
3,Cc1ccc(CNC(=O)C2CC(c3ccccc3[N+](=O)[O-])=NO2)o1 (stereo not drawn),-11.5%
4,O=S(=O)(Nc1ccc2nc(-c3ccco3)[nH]c2c1)c1ccccc1,16.8%
5,CCSc1nnc2c(n1)OC(c1ccc(OCC(=O)O)cc1)Nc1ccccc1-2 (stereo not drawn),33.3%
6,O=C(Nc1nnc(S(=O)(=O)N2CCCc3ccccc32)s1)c1cccc(F)c1,-22.4%
7,Cn1c2ccccc2c2cc(/C=C(\NC(=O)c3ccccc3)C(=O)NCC(=O)O)ccc21,-0.653%
8,COC(=O)c1ccc(/C=N/OCC(=O)Nc2cc(F)ccc2F)cc1,36.6%
9,COc1ccccc1NC(=O)c1sc2nc(C)c(C(=O)Nc3ccc(Cl)cc3)c(-c3ccc(Br)cc3)c2c1N,-104% (active)
10,O=C(Nc1ccc(N2CCN(C(=O)c3ccccc3)CC2)c(Cl)c1)c1ncn[nH]1,-25.4%
11,COC(=O)c1ccccc1NC(=O)c1cc(-c2ccccc2O)no1,-14.2%
12,COc1ccc(Cn2ccc3nc(C)c(C(=O)Nc4ccc(C)c(F)c4)cc3c2=O)cc1,0.318%
13,CCOC(=O)C1CN(S(=O)(=O)c2ccc(OC)cc2)c2cc(Cl)ccc2O1 (stereo not drawn),-61.8% (active)
14,O=C(Nc1cccc(C(F)(F)F)c1)c1ccc(N2CCNCC2)c([N+](=O)[O-])c1,-65.3% (active)
15,C[C@]12CC[C@H](O)CC1=CCC1C2CC[C@@]2(C)C1CC[C@@H]2NC(=O)CCC(=O)O (stereo partly drawn),-2.14%
16,CCOC(=O)c1c(C)[nH]c(C)c1S(=O)(=O)N1CCC(C(=O)Nc2ccc(C)c(Cl)c2)CC1,1.11%
17,O=C(C1CCC(Cn2c(=O)c3sccc3n(Cc3ccccc3F)c2=O)CC1)N1CCCCC1 (stereo not drawn),3.01%
18,COc1cc(NC(=O)C2CC(c3ccccc3O)=NO2)c(OC)cc1Cl (stereo not drawn),0.764%
19,Cc1ccc(NC(=O)c2cc3cc(C)ccc3n2C)cc1,22.1%
20,CCO/C=C1\C(=O)N(c2ccc(OCC)cc2)C(=O)c2ccccc21,-9.21%
21,Cc1ccc(Nc2nnc(-c3ccc(C)c(S(=O)(=O)N4CCCCC4)c3)c3ccccc23)cc1,-7.76%
22,O=C(Cn1cc(SCc2ccccc2)c2ccccc21)N1CCCCC1,-27.6%

row,SMILES,"activity change, negative = inhibition"
1,Cc1sc(C2C(C#N)=C(N)N(c3cccc(Cl)c3)C3=C2C(=O)CCC3)cc1CN1CCOCC1 (stereo not drawn),-21.6%
2,COc1ccc(OCC(=O)Nc2cccc(C(=O)OCc3cc(=O)n4nc(C)sc4n3)c2)cc1,47.5%
3,Cc1ccccc1C(=O)Nc1sc2c(c1C(=O)N1CCC(C)CC1)CCCC2,-11.9%
4,COc1cc(NC(=O)CN2CCN(S(=O)(=O)c3ccc(Br)cc3)CC2)cc(OC)c1,10.7%
5,CCc1ccc(OCC(=O)N2CCN(CC(=O)Nc3ccccc3Cl)CC2)cc1,11.8%
6,COc1ccc(NC(=O)C2(C)Cc3c(-c4ccc(C(N)=O)cc4)ccnc3O2)cc1 (stereo not drawn),32.9%
7,O=C(Nc1nc2ccc(F)cc2s1)c1nc(SCc2ccccc2F)ncc1Cl,7.44%
8,COCC1CCCCN1C(=O)c1cc(COc2ccc(C)c(C)c2)on1 (stereo not drawn),50.2%
9,COC(=O)[C@@H]1CCCN1C(=O)c1cc(COc2cccc3cccnc23)on1,-61.4% (active)
10,Cc1ccc(Nc2c(-c3ccc(C)s3)nc3ccccn23)cc1,74.5%
11,COc1cccc2sc(Nc3nc(C)c(C(C)=O)s3)nc12,-77% (active)
12,COc1cc(C(CC(=O)NCCC(C)C)N2Cc3ccccc3C2=O)cc(OC)c1OC (stereo not drawn),22.7%
13,CC1(C(=O)Nc2cccnc2)Cc2c(-c3ccccc3)ccnc2O1 (stereo not drawn),-18.2%
14,O=C(NCc1ccccc1)C1=C[C@@H](C2CCCCC2)C[C@@H](OCc2ccc(CO)cc2)O1,-86.3% (active)
15,COc1cccc(C(=O)c2sc3nc(-c4ccccc4)cc(C(F)(F)F)c3c2N)c1,7.18%
16,CCCc1c(C(=O)Nc2ccc(F)cc2)cnn1-c1ccccc1,64.5%
17,N#Cc1ccccc1NC(=O)COc1c(Br)cc(Br)c2cccnc12,85.2%
18,COc1ccc(CCNC(=O)CCCn2c(=O)c3ccccc3n(Cc3ccc(C)cc3)c2=O)cc1OC,8.21%
19,O=C(NN=Cc1ccco1)C(=O)Nc1ccc(Cl)c([N+](=O)[O-])c1,63.3%
20,COc1ccc(CCNc2nc(-c3ccc(Cl)cc3)cc(C(F)(F)F)n2)cc1OC,-19.1%
21,O=C(CSc1nc(=O)n2ccccc2n1)Nc1ccc2c(c1)OCCO2,-0.0406%
22,O=C(COc1ccccc1)OCc1cc(=O)n2nc(-c3cccs3)sc2n1,24.1%
